Results filed as inconclusive are left out. Entries that show only a call come without a potency. Activity calls are given as the source filed them. Unless noted, calls follow the shape of the dose curve; as a rule, active = well fitted cell-killing curve with a large enough effect in the repeat runs; inconclusive = weak or mixed curves; inactive = flat fitted curve, though single readings scatter.

Androgen receptor (Homo sapiens), sequence (P10275 whole entry, looked up): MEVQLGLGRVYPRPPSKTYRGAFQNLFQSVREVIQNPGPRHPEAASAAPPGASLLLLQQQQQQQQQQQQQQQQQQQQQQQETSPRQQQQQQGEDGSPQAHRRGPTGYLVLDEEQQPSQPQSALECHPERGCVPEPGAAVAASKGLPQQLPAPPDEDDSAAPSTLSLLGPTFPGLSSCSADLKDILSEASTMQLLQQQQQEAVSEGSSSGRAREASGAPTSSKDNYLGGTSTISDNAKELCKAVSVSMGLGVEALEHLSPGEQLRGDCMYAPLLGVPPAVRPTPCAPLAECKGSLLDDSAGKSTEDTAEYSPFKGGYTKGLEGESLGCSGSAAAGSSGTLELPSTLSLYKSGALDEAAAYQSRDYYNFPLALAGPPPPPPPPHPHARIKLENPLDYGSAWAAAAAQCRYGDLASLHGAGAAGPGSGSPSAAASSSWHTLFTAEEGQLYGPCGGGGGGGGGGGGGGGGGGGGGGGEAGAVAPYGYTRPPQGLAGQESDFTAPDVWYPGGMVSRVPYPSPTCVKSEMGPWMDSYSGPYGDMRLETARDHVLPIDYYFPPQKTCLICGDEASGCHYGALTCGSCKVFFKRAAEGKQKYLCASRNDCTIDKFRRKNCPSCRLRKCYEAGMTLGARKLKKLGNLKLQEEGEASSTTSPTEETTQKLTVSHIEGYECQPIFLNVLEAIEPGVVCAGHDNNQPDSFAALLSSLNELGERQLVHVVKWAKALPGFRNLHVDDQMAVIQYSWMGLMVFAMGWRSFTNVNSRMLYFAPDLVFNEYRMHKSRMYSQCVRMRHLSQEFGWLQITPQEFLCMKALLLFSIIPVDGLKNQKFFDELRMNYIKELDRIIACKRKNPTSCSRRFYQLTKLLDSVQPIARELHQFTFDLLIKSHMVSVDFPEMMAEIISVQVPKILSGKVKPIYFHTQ

The first test has as its target Androgen receptor (Homo sapiens) (UniProt P10275). Put plainly: qHTS assay to identify small molecule agonists of the androgen receptor (AR) signaling pathway in the presence of an antagonist (AID 1259381; calls by dose curve; also: nearly all actives have a fitted effect of over 15% in size). As to conditions: MDA-kb2 MMTV-luciferase, AR agonist + nilutamide, 16 h; series mostly up to 92.4 µM. The procedure, abridged: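 Cells are MDA-kb2 (human breast carcinoma, MMTV-luc, AR/GR responsive). Nilutamide is present at 3.0uM final throughout; compounds are added at 15 concentrations and incubated 16hr at 37C before ONE-Glo luminescence detection.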
`O=C1NCCN1CCN1CCC(c2cn(-c3ccc(F)cc3)c3ccc(Cl)cc23)CC1`: the Potency result was “inactive”. Still for that read-out and setting: the value for `N#CSCSc1nc2ccccc2s1` was “inactive”. As for `Nc1ccc2cc3ccc(N)cc3nc2c1`, the Potency entry was “inactive”.

With `CCC(C)(C)c1cc(O)c(C(C)(C)CC)cc1O`, the Potency entry was “inactive”. Same read-out and setting: as for `CN1CCN(C2Cc3ccccc3Sc3ccc(Cl)cc32)CC1` (stereo not drawn), the entry is “inactive”.

With `Cc1ccc(-n2[nH]c(C)c(N=Nc3cccc(-c4cccc(C(=O)O)c4)c3O)c2=O)cc1C`, the Potency entry was “inactive”. The same measure, in the same setting: as for `CCCCCCCCCCOCC(O)CN` (stereo not drawn), the entry is “inactive”. The same measure, in the same setting: the value for `COc1cc(C=C2CCC/C(=C\c3ccc(O)c(OC)c3)C2=O)ccc1O` was “inactive”; that for `CC1CCCCN1CCCOC(=O)c1ccc(OC2CCCCC2)cc1` (stereo not drawn) was “inactive”.

Test system in the next test: not listed separately
The experiment in a line: qHTS assay to identify small molecule antagonists of the estrogen receptor beta (ER-beta) signaling pathway - cell viability counter screen (AID 1259382). Also: nearly all actives have a fitted effect of over 55% in size. Also: potency is read from the fitted curve at half-maximal effect. As to conditions: ER-beta-UAS-bla HEK293T viability, CellTiter-Glo luminescence, 16 h; series mostly up to 92.4 µM. The procedure, abridged:
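Following a 6 hr plating period, HEK293T cells carrying a UAS-driven beta-lactamase reporter under ER-beta control received compounds and 1nM E2 (final). After 16 hr at 37C and 2 hr substrate loading, CellTiter-Glo luminescence indicated viability.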
With `CO[C@H]1C=CO[C@@]2(C)Oc3c(C)c(O)c4c(O)c(cc(O)c4c3C2=O)NC(=O)/C(C)=C\C=C/[C@H](C)[C@H](O)[C@@H](C)[C@@H](O)[C@@H](C)[C@H](OC(C)=O)[C@@H]1C`, the Potency is 69.1 µM (active).

Consider `CCO[Si](CCCSSSSCCC[Si](OCC)(OCC)OCC)(OCC)OCC`, for which the Potency is 54.5 µM (active). On the same count and under the same terms, as for `SCCCCCCCCS`, the entry is “inactive”; as for `CN(C)c1ccc(N=Nc2ccccc2C(=O)O)cc1`, “inactive”. On the same count and under the same terms, the value for `CCCCCCCCCC(=O)N(C)C` was “inactive”. Still for that read-out and setting: the value for `O=C(Nc1ccc(Cl)c(Cl)c1)c1cc(Cl)cc(Cl)c1O` was 19.3 µM (active); that for `Nc1ccc2cc3ccc(N)cc3nc2c1` was “inactive”; that for `CCC(C)c1cc([N+](=O)[O-])cc([N+](=O)[O-])c1OC(=O)OC(C)C` (stereo not drawn) was “inactive”. As to `CCC(C)(C)c1cc(O)c(C(C)(C)CC)cc1O`, the Potency result is “inactive”. The same measure, in the same setting: the value for `CN1CCN(C2Cc3ccccc3Sc3ccc(Cl)cc32)CC1` (stereo not drawn) was 18.8 µM (active); that for `CCCCOc1ccc(C(=O)CCN2CCCCC2)cc1` was “inactive”; that for `CCC1(c2cnc[nH]2)Cc2ccccc2C1` was “inactive”. On the same count and under the same terms, as for `COc1ccccc1OCCNCC(O)COc1cccc2[nH]c3ccccc3c12` (stereo not drawn), the figure is 11.9 µM (active); as for `CN(C)CCCN1c2ccccc2Sc2ccc(C(F)(F)F)cc21`, 18.8 µM (active); as for `Cc1cc(Nc2ccc(O)cc2)ccc1N`, “inactive”. On the same count and under the same terms, the value for `Nc1cc(Cl)c([N+](=O)[O-])cc1O` was “inactive”; that for `CCCCCCCCCCOCC(O)CN` (stereo not drawn) was 26.6 µM (active).

For the compound `Cc1cc2c(C(C)C)c(O)c(O)c(C=O)c2c(O)c1-c1c(C)cc2c(C(C)C)c(O)c(O)c(C=O)c2c1O`, the Potency is 23.7 µM (active). The same measure, in the same setting: the value for `CC1CCCCN1CCCOC(=O)c1ccc(OC2CCCCC2)cc1` (stereo not drawn) was “inactive”.

The values are drawn from PubChem BioAssay (Tox21).
